# Reference: PubChem BioAssay (NCATS)
# Inconclusive results are not listed. The source made the active and inactive calls. Calls come from the whole dose curve; as a rule, active = well fitted cell-killing curve with a large enough effect; inconclusive = small, poorly fitted or top-dose-only effect; inactive = flat fitted curve, though single readings scatter.
# Experiment: Cellular viability qHTS for adrenocortical cancer (ACC) cell line SW-13 (AID 1963989); note: nearly all actives have a fitted effect of over 65% in size;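 for activity (max response): cells grown in serum-free medium with ITS supplement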
# Conditions: SW-13 ACC cells viability, CellTiter-Glo, 48 h; activity (max response): active compounds read low
# Text: PI: Naris Nilubol, MD Surgical Oncology Program, National Cancer Institute (NCI) National Institute of Health (NIH), Bethesda, Maryland Adrenocortical cancer (ACC) is a rare malignancy with poor survival outcomes and few treatment options. Currently, mitotane is the only FDA-approved therapy for ACC. Although adjuvant radiation therapy is rarely utilized, it has the potential to improve survival in select cases. Through a quantitative high-throughput drug screen (qHTS), we identified auranofin (AF), a thioredoxin reductase (TXNRD) inhibitor, as a promising candidate drug. This study aims to evaluate whether AF can enhance the efficacy of radiation therapy in the treatment of ACC. Two human ACC cell lines, SW-13 and NCI-H295R, were screened using the National Center for Advancing Translational Sciences (NCATS) Pharmaceutical Collection (NPC) and the Mechanism Interrogation PlatE (MIPE) library (~4,991 compounds). CellTiter-Glo (Cat # G7570, Promega, Madison, WI) was utilized to measure cell viability. Described herein are the results of the corresponding viability assay.
# PROTOCOL TABLE (as described by Inglese J, Shamu CE and Guy RK. 2007) SEQUENCE No. (e.g., 1, 2, 3, etc.); […] (e.g., Cells, Incubation, Reagent, etc.); VALUE; DESCRIPTION. 1; Cells; 5 uL; white, solid-bottom, 1536-well tissue-culture treated plates. 2; Time; overnight culture at 37C with 5% CO2. 3; Compounds and control; 23 nL; Kalypsis pin tool (Wako USA) equipped with a 1536-well pin head to transfer to the assay plates. 4; Time; 48 hours; 37C with 5% CO2. 5; Reagent; 4 uL; CellTiter-Glo luminescent substrate mix. 6; Time; 20 min at room temperature. 7; Detection; Luminescence; ViewLux plate reader NOTES (numbers refer to Sequence numbers above) 1. SW13 cells were harvested from a T175 flask and resuspended in ITS-supplemented DMEM serum-free medium at a concentration of 300 000 cells/mL. Then 5 uL of resuspended cells were dispensed into each well of white, solid-bottom, 1536-well tissue-culture-treated plates using a multidrop combi dispenser. The plates were covered with stainless steel gasket lids. 2-3. The plates were cultured overnight at 37C with 5% CO2. Twenty-three nL of compounds (eight selected concentrations from the NPC / MIPE) or positive control (10 mM stock of bortezomib) in DMSO was transferred to each well of the assay plate using a pin tool (Kalypsys, San Diego, CA, USA). The final concentration of the compounds in the 5 uL assay volume ranged from 0.5 nM to 46 uM. 4-6. After 48 hours of incubation at 37C and 5% CO2, 4 uL of CellTilter-Glo luminescent substrate mix (Promega, Madison, WI, USA) was added to each well. Then the plates were incubated for 20 minutes at room temperature. 7. After incubation, luminescence was measured using a ViewLux plate reader (PerkinElmer, Waltham, MA, USA) with a clear filter was used to measure the number of metabolically competent cells. To determine compound activity in the qHTS assay, the titration-response data for each sample was plotted and modeled by a four-parameter logistic fit yielding IC50 and efficacy (maximal response) values. […] REFERENCES: Inglese J, Shamu CE and Guy RK, Reporting data from high throughput screening of small molecule libraries, Nature Chemical Biology, 2007, 3(8): 438-441. doi.org/10.1038/nchembio0807-438.
# % is set by controls: 0 for no effect and ±100 for the full control effect.
Compound,activity (max response),Potency
C[C@H](N)C(=O)N[C@@H](C)C(=O)NC1[C@H]2CN(c3nc4c(cc3F)c(=O)c(C(=O)O)cn4-c3ccc(F)cc3F)C[C@@H]12 (some centres undefined),-13.3% (inactive),–
COc1ccc2cc(CCC(C)=O)ccc2c1,2.06% (inactive),–
Cn1cc(C(=O)[C@@H]2CCc3nc[nH]c3C2)c2ccccc21,-8.02% (inactive),–
O=C(CCCN1CCN(c2ccccn2)CC1)c1ccc(F)cc1,-12.5% (inactive),–
C=CC[N+]1([C@H]2C[C@H]3[C@@H]4CC[C@H]5C[C@H](O)[C@@H](N6CCOCC6)C[C@]5(C)[C@H]4CC[C@]3(C)[C@H]2OC(C)=O)CCCC1,-12.6% (inactive),–
CCCCN(CCCC)C(C(N)=O)c1ccc(OC)cc1 (centres undefined),14.1% (inactive),–
COc1ccc(-n2c(SCCCN3C(=O)c4cccc5cccc(c45)C3=O)nnc2-c2ccncc2)cc1,-14.9% (inactive),–
CCc1cc(Nc2nccc(-c3c(-c4ccc(OC)c(C(=O)Nc5c(F)cccc5F)c4)nc4ccccn34)n2)c(OC)cc1N1CCC(N2CCN(S(C)(=O)=O)CC2)CC1,-11.3% (inactive),–
Nc1n[n+]([O-])c2ccccc2[n+]1[O-],-11.6% (inactive),–
C[C@H]1CN(C2COC2)CCN1c1ccc(Nc2cc(-c3ccnc(N4CCn5c(cc6c5CC(C)(C)C6)C4=O)c3CO)cn(C)c2=O)nc1,10.6% (inactive),–
O=C(Cc1ccccc1)Nc1nnc(CCSCCc2nnc(NC(=O)Cc3ccccc3)s2)s1,11.1% (inactive),–
O=C(O)c1c(O)c(-c2ccccc2)nc2ccccc12,3.37% (inactive),–
N[C@H](C(=O)O)[C@@H](O)c1ccc(O)c(O)c1,16% (inactive),–
CN(C(=O)CCCOc1ccc2[nH]c(=O)ccc2c1)C1CCCCC1,-3.83% (inactive),–
CCn1c(=O)c2c(nc(/C=C/c3ccc(OC)c(OC)c3)n2C)n(CC)c1=O,-21.5% (inactive),–
C=C[C@@H]1CN2CCC1C[C@H]2[C@H](O)c1ccnc2ccc(OC)cc12 (some centres undefined),5.73% (inactive),–
COc1ccc2c(c1)C(=O)N(CCc1ccc(S(=O)(=O)NC(=O)NC3CCCCC3)cc1)C(=O)C2(C)C,-10.4% (inactive),–
CCC(=O)Oc1ccc2c(c1)CC[C@@H]1[C@@H]2CC[C@@]2(C)[C@H]1C[C@@H](OC(=O)CC)[C@@H]2OC(=O)CC,0.953% (inactive),–
CC(C)NC[C@@H](O)COc1cccc2ccccc12,-19.3% (inactive),–
O=C(CCBr)N1CCN(C(=O)CCBr)CC1,-6.49% (inactive),–
COc1ccc([C@@H]2Sc3ccccc3NC(=O)[C@@H]2O)cc1,–,7.31 µM (active)
Cc1c(Cl)cccc1S(=O)(=O)Nc1nc(CCN2CCOCC2=O)cs1,12.4% (inactive),–
CC(=C(CCOC(=O)C(C)C)SSC(CCOC(=O)C(C)C)=C(C)N(C=O)Cc1cnc(C)nc1N)N(C=O)Cc1cnc(C)nc1N,9% (inactive),–
C/C=C(/C(=C/C)c1ccc(OC(C)=O)cc1)c1ccc(OC(C)=O)cc1,–,18.4 µM (active)
